We go through nine molecules from PubChem BioAssay.

Experiment [1] can be described thus: optical density shifts of acrAB sulA E. coli – strain DRC41, OD650, 48 h, E. coli filamentation inducer project, primary screen (AID 1152).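 Also: E. coli MC1000 strain DRC41 lacking acrAB efflux pump and sulA.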 The following applies: higher = more signal, called active from +8 up or from −8 down.
Experiment [2] can be described thus: probe aLefty1 binding on compound microarray – biochemical, small-molecule microarray, 635/667 nm fluorescence, primary screen (AID 1153).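 Also: score merges spot fluorescence with signal-to-noise ratio from the scanned slide images.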 As to conditions: higher = more signal.
The nature of experiment [3]: plasmodial surface anion channel blockers, osmotic lysis – cell-based, P. falciparum Indochina, OD700, 1 h, primary screen (AID 1154). As to conditions: P. falciparum Indochina infected RBC osmotic lysis, higher = more signal, called active from +8 up or from −8 down.
A short description of experiment [4]: plasmodial surface anion channel blockers, osmotic lysis – cell-based, P. falciparum Indochina, OD700, 2 h, primary screen (AID 1155).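 Also: lysis reports solute entry through the parasite surface anion channel PSAC.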 The following applies: P. falciparum Indochina infected erythrocytes, higher = more signal, called active from +8 up or from −8 down.
A short description of experiment [5]: changes in parasitized red cell lysis, either direction – P. falciparum Indochina, OD700, 3 h, PSAC antagonist project, primary screen (AID 1156). As to conditions: P. falciparum-infected erythrocytes, osmotic lysis, higher = more signal, called active from +8 up or from −8 down.
Experiment [6] in a line: plasmodial surface anion channel blockers, osmotic lysis – cell-based, P. falciparum Indochina, OD700, 18 h, primary screen (AID 1157). As to conditions: P. falciparum Indochina infected erythrocytes, osmotic lysis OD700, 18 h; higher = more signal, called active from +8 up or from −8 down.
Experiment [7] is described as follows: S6 kinase pathway phospho-S6 level changes – cell-based, A549, cytoblot, luminescence, serum-stimulated, primary screen (AID 1158).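 Also: serum-stimulated A549 lung adenocarcinoma cells; signal is phosphorylated S6 detected by cytoblot immunostaining with HRP secondary.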 The following applies: 5 h, higher = more signal.
The target of experiment [8] is NADPH oxidase 2 (Homo sapiens) (UniProt P04839). Put plainly: compounds shifting NOX2 Amplex Red fluorescence – cell-based, HEK293-NOX2, PMA-stimulated, NOX inhibitor project, primary screen (AID 1159). Also: test concentration not given here. The following applies: 45 min, higher = more signal, called active from +8 up or from −8 down.
The target in experiment [9] is NADPH oxidase 4 (Homo sapiens) (UniProt Q9NPH5). Put plainly: compounds shifting NOX4 Amplex Red fluorescence – cell-based, HEK293-NOX4, tetracycline-induced, NOX inhibitor project, primary screen (AID 1160). The following applies: HEK293-NOX4, Amplex Red H2O2 fluorescence, 45 min; higher = more signal, called active from +8 up or from −8 down.
Experiment [10] concerns the target NADPH oxidase 5 (Homo sapiens) (UniProt Q96PH1). Put plainly: compounds shifting NOX5 Amplex Red fluorescence – cell-based, HEK293-NOX5, NOX inhibitor project, primary screen (AID 1161). The following applies: HEK293-NOX5, ionomycin, 45 min, higher = more signal.
Experiment [11] is described as follows: compound effects on lung adenocarcinoma cell viability – A549, calcein-AM fluorescence, 48 h, basal, profiling panel (AID 1162). Also: test concentration not given here. As to conditions: higher = more signal.
Experiment [12] in a line: compound effects on differentiated 3T3-L1 adipocyte viability – cell-based, 3T3-L1 adipocytes, calcein-AM fluorescence, 48 h, basal, profiling panel (AID 1163). Also: test concentration not given here. The following applies: 3T3-L1 adipocytes viability, higher = more signal.
The nature of experiment [13]: compound effects on hepatocellular carcinoma cell viability – HepG2, calcein-AM fluorescence, 48 h, basal, profiling panel (AID 1164). Also: test concentration not given here. The following applies: higher = more signal.
The nature of experiment [14]: compound effects on multiple myeloma cell viability – MM1S, calcein-AM fluorescence, 48 h, basal, profiling panel (AID 1165). Also: test concentration not given here. As to conditions: higher = more signal.
Experiment [15] in a line: calcein-AM signal in unstimulated myeloma cells – cell-based, calcein-AM fluorescence, 48 h, PK04 Diversity Set, profiling panel (AID 1166).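 Also: cells grown under basal conditions without added stimulus; test concentration not given here.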 As to conditions: RPMI8226 myeloma viability, higher = more signal.
A short description of experiment [16]: JC-1 mitochondrial signal, unstimulated HepG2 cells – cell-based, JC-1 fluorescence, 24 h, 100 nL compound, profiling panel (AID 1167). Also: test concentration not given here. As to conditions: HepG2 mitochondrial potential, higher = more signal.
A short description of experiment [17]: JC-1 mitochondrial signal, unstimulated adipocytes – cell-based, JC-1 fluorescence, 3T3-L1 adipocytes, 24 h, 100 nL compound, profiling panel (AID 1168). Also: test concentration not given here. As to conditions: JC-1 mitochondrial fluorescence, higher = more signal, called active from +8 up or from −8 down.
The nature of experiment [18]: JC-1 mitochondrial signal, unstimulated myeloma cells – cell-based, JC-1 fluorescence, RPMI8226, 24 h, 100 nL compound, profiling panel (AID 1169). Also: test concentration not given here. As to conditions: JC-1 mitochondrial potential fluorescence, higher = more signal.
A short description of experiment [19]: JC-1 mitochondrial signal, unstimulated MM1S myeloma – cell-based, JC-1 fluorescence, 24 h, 100 nL compound, profiling panel (AID 1170). Also: test concentration not given here. As to conditions: MM1S mitochondrial potential, higher = more signal.
Experiment [20] can be described thus: resazurin metabolic signal in A549 cells – cell-based, resazurin fluorescence, 24 h, PK04 Diversity Set, profiling panel (AID 1171). Also: test concentration not given here. The following applies: A549 viability, higher = more signal, called active from +8 up or from −8 down.

The structures appear in SMILES notation. Active and inactive are the calls of the source.

Chain of NADPH oxidase 2 (Homo sapiens) (P04839 whole entry, looked up): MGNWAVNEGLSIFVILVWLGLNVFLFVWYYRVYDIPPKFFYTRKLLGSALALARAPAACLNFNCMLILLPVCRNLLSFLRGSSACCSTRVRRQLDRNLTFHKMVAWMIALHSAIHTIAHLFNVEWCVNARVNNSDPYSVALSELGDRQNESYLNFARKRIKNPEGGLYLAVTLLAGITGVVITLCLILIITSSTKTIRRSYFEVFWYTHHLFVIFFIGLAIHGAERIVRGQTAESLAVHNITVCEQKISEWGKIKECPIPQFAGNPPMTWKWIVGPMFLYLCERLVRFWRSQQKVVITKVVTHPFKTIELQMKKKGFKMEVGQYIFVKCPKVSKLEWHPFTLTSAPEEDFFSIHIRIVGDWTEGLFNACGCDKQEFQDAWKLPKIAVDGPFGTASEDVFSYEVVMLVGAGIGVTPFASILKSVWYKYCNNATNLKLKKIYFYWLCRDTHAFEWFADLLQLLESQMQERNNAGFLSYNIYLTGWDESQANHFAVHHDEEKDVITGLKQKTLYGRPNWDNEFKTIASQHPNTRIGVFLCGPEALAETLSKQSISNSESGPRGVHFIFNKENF
Chain of NADPH oxidase 5 (Homo sapiens) (Q96PH1 whole entry, looked up): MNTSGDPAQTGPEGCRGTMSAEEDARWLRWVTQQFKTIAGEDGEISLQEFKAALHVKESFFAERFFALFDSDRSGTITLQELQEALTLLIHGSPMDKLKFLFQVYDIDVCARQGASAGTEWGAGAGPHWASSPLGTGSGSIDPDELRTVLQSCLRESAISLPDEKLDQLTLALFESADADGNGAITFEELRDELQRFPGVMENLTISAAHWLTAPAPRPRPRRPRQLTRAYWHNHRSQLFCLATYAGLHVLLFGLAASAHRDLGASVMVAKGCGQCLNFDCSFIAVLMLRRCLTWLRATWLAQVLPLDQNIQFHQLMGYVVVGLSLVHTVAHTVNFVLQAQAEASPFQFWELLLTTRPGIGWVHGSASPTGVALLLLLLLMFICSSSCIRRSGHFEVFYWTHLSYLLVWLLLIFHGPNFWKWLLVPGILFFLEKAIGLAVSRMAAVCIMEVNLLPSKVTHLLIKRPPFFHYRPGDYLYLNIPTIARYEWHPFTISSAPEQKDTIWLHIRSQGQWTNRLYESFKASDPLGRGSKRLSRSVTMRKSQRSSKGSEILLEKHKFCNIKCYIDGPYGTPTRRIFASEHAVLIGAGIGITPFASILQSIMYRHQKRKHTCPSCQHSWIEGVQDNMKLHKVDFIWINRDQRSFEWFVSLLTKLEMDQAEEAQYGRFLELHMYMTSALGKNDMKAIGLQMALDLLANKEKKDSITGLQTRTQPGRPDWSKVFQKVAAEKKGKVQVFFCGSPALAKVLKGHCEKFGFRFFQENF
Chain of NADPH oxidase 4 (Homo sapiens) (Q9NPH5 whole entry, looked up): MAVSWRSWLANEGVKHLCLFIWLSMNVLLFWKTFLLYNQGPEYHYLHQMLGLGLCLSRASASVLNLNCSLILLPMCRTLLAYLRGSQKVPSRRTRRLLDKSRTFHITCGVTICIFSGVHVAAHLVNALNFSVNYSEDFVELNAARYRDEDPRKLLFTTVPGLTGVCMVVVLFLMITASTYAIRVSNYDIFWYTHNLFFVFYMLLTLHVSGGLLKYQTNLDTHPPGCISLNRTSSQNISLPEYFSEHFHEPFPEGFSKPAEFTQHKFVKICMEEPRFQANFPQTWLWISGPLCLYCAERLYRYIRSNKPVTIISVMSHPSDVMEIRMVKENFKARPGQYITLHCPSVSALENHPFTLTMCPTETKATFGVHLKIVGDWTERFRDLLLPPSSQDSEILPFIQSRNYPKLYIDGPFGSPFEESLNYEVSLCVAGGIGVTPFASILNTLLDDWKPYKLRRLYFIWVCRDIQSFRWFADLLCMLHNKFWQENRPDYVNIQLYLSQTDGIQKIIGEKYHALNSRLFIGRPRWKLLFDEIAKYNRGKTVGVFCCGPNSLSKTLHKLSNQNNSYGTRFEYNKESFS

On to `Cc1ccc(S[C@]2(C(=O)NCCN3CCOCC3)CC(=O)N(Cc3ccccc3Cl)[C@@H]2c2ccc(CO)cc2I)cc1`, for which the z-score was 0.377 (inactive) in [1]; 5.93 (inactive) in [3]; 0.989 (inactive) in experiment [4]; 0.676 (inactive) in [5]; 0.4 (inactive) in [6]; -0.389 in experiment [7]. The z-score was 1.78 (inactive) in experiment [8]; -1.12 (inactive) in [9]; 1.15 in [10]; 0.932 in experiment [11]; -0.0217 in [12]; 0.995 in experiment [13]. The z-score in experiment [14] was -1.62; in experiment [15], -3.01; in [16], 1.53; in experiment [17], -0.272 (inactive); in [18], -0.151; in experiment [19], -1.87. In addition, the z-score in experiment [20] is -0.817 (inactive). In [2], the composite z-score amounted to 1.55.

`Oc1ccc2cc[n+](Cc3cc4c(cc3Br)OCO4)cc2c1`: the z-score is 1.27 (inactive) in [1]; 2.67 (inactive) in [3]; 0.864 (inactive) in experiment [4]; -0.655 (inactive) in experiment [5]; 0.474 (inactive) in experiment [6]; 0.122 in experiment [7]. Besides, the z-score in experiment [8] is -0.546 (inactive); in experiment [9] it was -0.154 (inactive); in experiment [10], 0.389; in experiment [11], 1.58; in experiment [12], -0.35; in experiment [13], 0.312. For the same molecule, the z-score in [14] is 0.677; in experiment [15] it was -1.77; in [16] it was -1.12; in [17], 0.418 (inactive); in [18], -0.123; in experiment [19] it was 0.313. Also, the z-score in experiment [20] is -0.585 (inactive). In experiment [2], this molecule showed a composite z-score of -0.196.

For the molecule `O=C1OCCC=C[C@H]2OC34C=CCN(Cn5nnc6ccccc65)C(=O)[C@H]3N(CCCO)C(=O)[C@@H]4C12` (stereo not given in full), the z-score in experiment [1] was 1.24 (inactive); in experiment [3], 0.502 (inactive); in experiment [4], -1.23 (inactive); in experiment [5], 1.65 (inactive); in experiment [6], -1.32 (inactive); in experiment [7], 0.601. Moreover, the z-score was 0.813 (inactive) in [8]; -0.341 (inactive) in experiment [9]; -1.35 in [10]; 0.213 in experiment [11]; 1.03 in experiment [12]; -1.1 in [13]. Besides, the z-score in experiment [14] is 0.114; in [15] it was -1.04; in experiment [16] it was -0.746; in [17], 0.147 (inactive); in experiment [18] it was 0.057; in experiment [19] it was 0.251. Also, the z-score in [20] was -0.618 (inactive). In [2], this molecule registered a composite z-score of -0.321.

For `[N-]=[N+]=Nc1ccccc1C[C@]1(C(=O)NCC(O)CO)COC(c2ccc(OCCCO)cc2)=N1` (stereo not given in full), the z-score was 0.759 (inactive) in experiment [1]; 22.8 (active) in [3]; 4.35 (inactive) in experiment [4]; 3.57 (inactive) in experiment [5]; 1.06 (inactive) in [6]; 0.575 in experiment [7]. Besides, the z-score was 1.52 (inactive) in experiment [8]; 0.179 (inactive) in [9]; -1.13 in [10]; 0.67 in experiment [11]; 1.11 in experiment [12]; 0.409 in experiment [13]. In addition, the z-score is 0.195 in experiment [14]; -0.0237 in experiment [15]; 0.244 in experiment [16]; -0.257 (inactive) in experiment [17]; -0.847 in experiment [18]; 0.639 in experiment [19]. The z-score in experiment [20] was 0.837 (inactive). Also, the composite z-score in experiment [2] worked out at 0.0512.

As for `C=CC[C@H](OC(=O)Nc1ccc(SC)cc1)c1ccc(O)c2ccccc12`, the z-score in experiment [1] is -1.2 (inactive); in experiment [3], 29.5 (active); in experiment [4], 16.8 (active); in experiment [5], 2.22 (inactive); in experiment [6], 1.63 (inactive); in experiment [7] it was 0.76. Besides, the z-score was -5.83 (inactive) in experiment [8]; -1.41 (inactive) in experiment [9]; -0.0589 in experiment [10]; -2.22 in [11]; -0.162 in experiment [12]; -3.05 in experiment [13]. Further, the z-score was -2.74 in experiment [14]; -4.21 in experiment [15]; -3.26 in experiment [16]; 0.41 (inactive) in experiment [17]; -1.02 in experiment [18]; -2.09 in experiment [19]. Also, the z-score in experiment [20] was -1.24 (inactive). In experiment [2], this molecule displayed a composite z-score of 0.27.

Consider `COc1cc(NN2C(C(O)c3ccco3)C=CC3C(=O)N(C)C(=O)C32)cc(OC)c1OC` (stereo not given), for which the z-score in experiment [1] is -1.82 (inactive); in experiment [3], 0.715 (inactive); in [4], 0.959 (inactive); in [5], 0.214 (inactive); in experiment [6] it was 1.1 (inactive); in experiment [7], -0.808. Also, the z-score is -1.95 (inactive) in [8]; -3.55 (inactive) in experiment [9]; -2.81 in experiment [10]; -1.2 in experiment [11]; -0.615 in [12]; -0.827 in experiment [13]. For the same molecule, the z-score was 0.032 in [14]; 0.134 in experiment [15]; -1.01 in experiment [16]; -0.892 (inactive) in experiment [17]; -0.573 in experiment [18]; 0.314 in experiment [19]. The z-score in [20] is -1.41 (inactive). Besides, the composite z-score in experiment [2] worked out at 0.429.

Take `C=CCN1C(=O)[C@]2(CCC(=O)OC(C)(C)C)N=C(c3ccc(OCCCO)cc3)O[C@@H]2c2ccccc21`: the z-score in experiment [1] was 0.736 (inactive); in [3], 34.1 (active); in experiment [4], 32.3 (active); in experiment [5], 2.29 (inactive); in experiment [6], 12.1 (active); in [7], 0.708. Further, the z-score in experiment [8] is -2.67 (inactive); in [9], 0.56 (inactive); in experiment [10], -0.299; in [11], -0.656; in experiment [12] it was 1.79; in experiment [13] it was -1.74. In addition, the z-score is -3.56 in experiment [14]; -4.05 in experiment [15]; -1.45 in experiment [16]; 4.11 (inactive) in experiment [17]; -1.05 in [18]; -2.81 in experiment [19]. Also, the z-score in experiment [20] was -2.21 (inactive). This molecule showed a composite z-score in experiment [2] of 0.576.

Regarding `C=CCC(OC(C)=O)[C@@H]1[C@@H](N(Cc2cccc3ccccc23)C(=O)Cc2ccc(F)cc2)c2cc(OCCCO)ccc2N1C(=O)c1ccc2ccccc2c1` (stereo not given in full), the z-score in [1] was 0.978 (inactive); in [3] it was 1.06 (inactive); in experiment [4] it was 0.479 (inactive); in experiment [5], 0.51 (inactive); in experiment [6], 0.484 (inactive); in [7], 0.336. Moreover, the z-score in [8] is -1.5 (inactive); in experiment [9], 0.344 (inactive); in [10], 0.453; in experiment [11] it was 0.937; in [12] it was 1; in experiment [13] it was 0.975. The z-score in experiment [14] was -0.222; in experiment [15], -0.754; in [16], 2.9; in experiment [17], -0.249 (inactive); in experiment [18], -0.774; in experiment [19], -0.45. In [20], the z-score is 1.25 (inactive). In addition, in [2], the composite z-score was 0.23.

In the case of `CCN(CC)c1ccc(N2CC=CC34O[C@@H]5/C=C\CCCOC(=O)C5[C@H]3C(=O)N(C(C)CO)[C@@H]4C2=O)cc1` (stereo not given in full), the z-score is 1.56 (inactive) in experiment [1]; 0.733 (inactive) in experiment [3]; -0.264 (inactive) in experiment [4]; 1.33 (inactive) in [5]; -0.306 (inactive) in experiment [6]; 0.0073 in [7]. Besides, the z-score in experiment [8] was 0.275 (inactive); in experiment [9], -0.0723 (inactive); in experiment [10], 0.83; in experiment [11], 0.838; in experiment [12], -0.536; in [13], 1.43. The z-score in [14] is 1.67; in experiment [15] it was 0.403; in [16] it was 0.8; in experiment [17] it was 0.744 (inactive); in [18] it was -0.441; in experiment [19] it was 0.135. Besides, in experiment [20], the z-score is 0.0032 (inactive). In experiment [2], this molecule displayed a composite z-score of -0.0814.
